# Test results from PubChem BioAssay.
# Experiments:
# [1] = test system: Human papillomavirus type 1a protein E7 (residues 44-93); experiment: small molecules binding HPV E7 44-93 – biochemical, small-molecule microarray, residues 44-93, 635 nm fluorescence, primary screen (AID 1108); settings: fluorescence 635 nm, higher = more signal;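 note: E7 fragment applied at 1 µg/mL in TBST for 1 h at 4 C; score combines spot fluorescence with its signal to noise ratio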
# [2] = hepatitis C replication reporter changes, two-sided – Huh7 cells, luciferase reporter, HCV replication inhibitor project, primary screen (AID 1109); settings: Huh7 HCV replicon luciferase reporter, 48 h; higher = more signal;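 note: huh7 hepatoma cells harbouring a luciferase neomycin HCV replicon reporter; luciferase luminescence as measure of HCV replicon replication; test concentration not given here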
# [3] = molecular target: Left-right determination factor 2 (Homo sapiens) (UniProt O00292); experiment: small molecules binding LEFTY2 protein – biochemical, small-molecule microarray, 635 nm fluorescence scan, primary screen (AID 1110); settings: higher = more signal
# Chain of Left-right determination factor 2 (Homo sapiens) (O00292 whole entry, looked up): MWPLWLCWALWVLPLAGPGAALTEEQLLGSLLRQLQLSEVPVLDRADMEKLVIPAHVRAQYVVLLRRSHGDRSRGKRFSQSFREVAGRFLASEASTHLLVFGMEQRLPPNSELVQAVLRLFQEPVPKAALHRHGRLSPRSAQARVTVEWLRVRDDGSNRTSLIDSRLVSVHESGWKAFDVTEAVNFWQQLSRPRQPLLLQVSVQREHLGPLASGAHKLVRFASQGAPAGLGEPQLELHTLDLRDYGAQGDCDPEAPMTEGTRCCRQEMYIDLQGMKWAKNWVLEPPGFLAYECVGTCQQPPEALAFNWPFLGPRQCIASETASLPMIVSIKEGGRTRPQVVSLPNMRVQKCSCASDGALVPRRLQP
# [4] = molecular target: Calmodulin-1 (Homo sapiens) (UniProt P0DP23); experiment: small molecules binding calmodulin-1 with EGTA – biochemical, small-molecule microarray, Cy5-labelled CALM1, profiling panel (AID 1111); settings: Cy5-CALM1 binding fluorescence, higher = more signal;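 note: labelled calmodulin applied in Tris saline Tween buffer holding calcium plus EGTA and DTT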
# [5] = molecular target: Calmodulin-1 (Homo sapiens) (UniProt P0DP23); experiment: small molecules binding Ca-loaded calmodulin-1 – biochemical, small-molecule microarray, Cy5-labelled CALM1, plus calcium, artefact control for SMM control-protein annotation, profiling panel (AID 1112); settings: Cy5-CALM1 binding fluorescence, higher = more signal;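 note: score merges spot fluorescence with signal to noise from triplicate slides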
# [6] = probe aWnt5a binding to arrayed compounds – biochemical, biotinylated probe, 635/667 nm fluorescence, primary screen (AID 1113); settings: small-molecule microarray, higher = more signal;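 note: score merges 667 nm fluorescence intensity with signal-to-noise per printed feature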
# [7] = probe aShh binding to arrayed compounds – biochemical, biotinylated probe, 635/667 nm fluorescence, primary screen (AID 1114); settings: small-molecule microarray, higher = more signal;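 note: probe is biotin-labelled aShh protein from a stem cell growth factor screen; measures binding of labelled protein to compounds printed on the slide; score merges feature fluorescence at 667 nm with signal-to-noise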
# [8] = probe aNog binding to arrayed compounds – biochemical, biotinylated probe, 635/667 nm fluorescence, primary screen (AID 1115); settings: small-molecule microarray, higher = more signal;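 note: probe is biotinylated aNog protein used at 0.15 µg/mL for 1 h at 4 C; z-score combines 667 nm fluorescence of each spot with its signal to noise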
# [9] = molecular target: Torsin-1A-interacting protein 1 (Homo sapiens) (UniProt Q5JTV8); experiment: compound microarray binding of lysate hLAP1 – cell lysate, small-molecule microarray, COS7 lysate, 635/667 nm fluorescence, primary screen (AID 1116); settings: 635 nm fluorescence, higher = more signal
# Chain of Torsin-1A-interacting protein 1 (Homo sapiens) (Q5JTV8 whole entry, looked up): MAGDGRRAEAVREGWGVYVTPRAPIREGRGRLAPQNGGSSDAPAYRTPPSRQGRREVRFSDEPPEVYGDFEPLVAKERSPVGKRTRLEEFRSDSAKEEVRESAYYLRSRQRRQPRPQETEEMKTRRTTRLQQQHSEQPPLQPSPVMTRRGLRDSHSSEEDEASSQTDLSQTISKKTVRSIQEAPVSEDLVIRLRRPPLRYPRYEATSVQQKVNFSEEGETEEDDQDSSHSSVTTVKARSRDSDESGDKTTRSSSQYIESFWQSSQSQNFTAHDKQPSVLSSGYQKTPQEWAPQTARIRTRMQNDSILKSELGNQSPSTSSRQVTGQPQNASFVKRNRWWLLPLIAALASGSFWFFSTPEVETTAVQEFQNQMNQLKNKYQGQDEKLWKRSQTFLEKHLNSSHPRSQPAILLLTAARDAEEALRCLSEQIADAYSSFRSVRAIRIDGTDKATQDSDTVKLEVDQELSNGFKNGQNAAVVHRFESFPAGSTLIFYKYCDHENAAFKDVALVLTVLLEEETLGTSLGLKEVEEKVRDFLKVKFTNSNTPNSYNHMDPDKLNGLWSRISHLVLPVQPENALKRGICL
# [10] = molecular target: Alpha-bungarotoxin (Bungarus multicinctus) (UniProt P60615); experiment: compounds binding labelled alpha-BTX control protein – biochemical, small-molecule microarray, Alexa647 label, 635/667 nm fluorescence, artefact control for SMM control protein annotation, profiling panel (AID 1117); settings: alpha-BTX-A647 binding fluorescence, higher = more signal
# Chain of Alpha-bungarotoxin (Bungarus multicinctus) (P60615 whole entry, looked up): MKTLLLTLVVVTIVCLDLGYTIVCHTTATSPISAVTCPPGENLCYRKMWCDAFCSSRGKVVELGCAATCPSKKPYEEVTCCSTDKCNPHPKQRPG
Structure (SMILES),composite z-score [1],z-score [2],composite z-score [3],composite z-score [4],composite z-score [5],composite z-score [6],composite z-score [7],composite z-score [8],composite z-score [9],composite z-score [10]
C=CC[C@@]1(C(=O)N(C)C)N=C(c2ccc(OCCCO)cc2)O[C@@H]1c1ccccc1CN=[N+]=[N-],1.42,-2.67,0.681,1.79,0.366,0.0293,0.246,0.0919,1.23,1.35
COc1ccc(C(=O)Nc2ccc(CN3C(=O)[C@@]4(O[C@@H](CCn5cc(CCO)nn5)[C@H]([Si](C)(C)c5ccc(OC)cc5)[C@H]4C)c4ccccc43)cc2)cc1,1.33,-5.11,0.904,-0.0429,-0.668,0.0433,-0.0146,0.0117,1.09,0.829
O=C(O)[C@H](Cc1ccccc1)n1cc(C2(O)CCCCC2)nn1,0.792,-0.96,0.678,-0.259,-0.691,-0.263,0.527,-0.0899,0.281,0.0396
CCCCC(O)C1C=CC2C(=O)N(c3ccccc3)C(=O)C2N1Nc1ccccc1 (stereo not given),1.24,-0.375,-0.484,1.14,1.06,0.0153,0.232,0.331,0.721,1.45
C=C(COC)/C(=C/C[C@H](OC(C)=O)c1ccccc1OCCO)c1cc(C(=O)OC)ccc1OC,0.992,-1.91,-0.138,-0.471,-1.12,-0.124,0.13,-0.194,-0.134,1.63
O=C(NC1CC1)[C@@H]1c2ccccc2C(=O)N(Cc2cc(C(F)(F)F)cc(C(F)(F)F)c2)[C@H]1c1ccc(CO)cc1,1.35,-1.02,-0.876,0.146,-0.366,-0.0203,-0.517,0.431,-0.0446,0.955
CCCCC(=C=CC[C@H](O)c1ccc(CO)o1)CCO,0.906,-0.401,0.346,0.155,-0.363,-0.124,0.137,0.2,0.906,0.221
CCOC(=O)c1cn(C[C@H](Cc2ccccc2)NC(=O)N[C@H](CO)CCc2oc(C(C)=O)c(C(=O)OC)c2C(=O)OC)nn1,1.39,0.404,0.896,-0.0815,-0.471,-0.0816,-0.0553,-0.158,0.866,0.491
CC(C)=C1C(=O)C(c2ccccc2)=C2CN3C(=O)N(CCc4ccccc4)C(=O)[C@]3(C)[C@H]21,0.186,-0.44,-0.245,1.16,0.0844,0.0825,0.748,0.794,0.149,0.196
C=CCC(OC(C)=O)[C@@H]1[C@@H](N(Cc2cc3ccccc3o2)C(=O)Cc2ccc(OC)cc2)c2cc(OCCCO)ccc2N1C(=O)c1ccc2ccccc2n1 (stereo not given in full),-0.329,-0.814,0.0809,-0.154,-0.292,0.0573,-0.0362,-0.0381,0.461,1.08
C=CCNC(=O)[C@H]1[C@@H]2C(=O)O[C@@H](c3ccccc3)[C@@H](c3ccccc3)N2[C@@H](c2ccccc2OCCO)[C@]12C(=O)N(C(=O)OCCOC)c1ccc(C#Cc3ccc(OC)cc3)cc12,1.39,-2.79,0.342,1.39,0.37,-0.152,-0.0011,0.254,0.143,1.3
CC(C)N1C(=O)c2ccccc2[C@](C)(C(=O)NCC(F)(F)F)[C@@H]1c1ccc(CO)cc1,-0.39,0.164,-1.41,-0.625,0.179,0.0031,-0.153,0.543,0.716,-0.573
COCCCNC(=O)[C@@]1(CCS(=O)(=O)c2ccccc2)COC(c2ccc(OCCCO)cc2)=N1,0.0612,-0.46,-0.241,2.65,1.26,0.0919,0.363,2.04,3.1,3.34
COCCCN1C(=O)[C@@]2(c3ccc([N+](=O)[O-])cc3)CC(=O)N(CC34CC5CC(CC(C5)C3)C4)[C@@H]2c2ccc(CO)cc21,0.372,-0.445,-0.407,-0.226,-0.406,-0.096,-0.291,-0.461,-0.507,0.241
CC(C)NC(=O)[C@@H]1c2ccccc2C(=O)N(Cc2ccc(OC(F)(F)F)cc2)[C@H]1c1ccc(CO)cc1,0.973,-0.779,0.39,0.1,-0.126,0.265,0.637,-0.486,0.673,0.589
C[C@@H]1NC(=O)C([C@@H](C)OCc2ccccc2)NC(=O)[C@@]23C(=O)N[C@@H](Cc4ccccc4)C2[C@H](C)[C@@]2(C)O[C@H]2C3/C=C/C/C=C\CNC1=O (stereo not given in full),-0.663,-0.914,-0.238,-1.17,-1.85,-0.172,0.299,-0.423,-0.215,-0.0334
COC(=O)C1(Cc2ccccc2)C=C2C(=C(C)C(=O)C2C)CN1 (stereo not given),-0.706,0.0597,-0.479,1.92,0.536,-0.0644,-0.0035,1.68,1.8,0.242

Structure (SMILES),composite z-score [1],z-score [2],composite z-score [3],composite z-score [4],composite z-score [5],composite z-score [6],composite z-score [7],composite z-score [8],composite z-score [9],composite z-score [10]
CN(C)CCCC[C@@H]1NC(=O)[C@@H]2C[C@H](C(=O)NCCCCCCNC(=O)CS)[C@H](c3ccc(O)cc3)N2C1=O,1.16,0.278,1.24,-0.383,-0.199,-0.275,-0.124,-0.0174,0.464,0.136
C=C(CCCC)C(=O)CC[C@@H](OC(=O)c1ccccc1-c1ccccc1C(=O)O)c1ccccc1OCCO,1.19,-2.84,0.0268,0.525,-0.954,-0.096,-0.0904,-0.147,2.43,0.16
CC(C)C(=C=CC[C@H](O)c1ccccc1OCCO)C[C@H](O)c1cc(Cl)cc(Cl)c1O,1.46,-1.99,0.0124,0.195,0.271,-0.106,0.0048,0.158,0.962,0.919
O=C1C[C@]2(c3ccc([N+](=O)[O-])cc3)C(=O)N(C3CC3)c3cc(CO)ccc3[C@H]2N1C1CCCCC1,0.481,0.82,0.0985,-0.301,-0.931,-0.178,-0.0146,-0.383,-0.0456,0.637
CCOC(=O)C[C@H]1[C@H](OC(=O)c2ccccc2-c2ccccc2)[C@@H](NC(=O)c2ccc3ccccc3c2)c2cc(OCCCO)ccc2N1C(=O)Cc1ccc(OC)cc1,-0.201,-1.6,0.23,0.115,0.0612,-0.0643,0.112,0.257,-0.0261,0.264
CC(C)NC(=O)[C@@]1(C)c2ccccc2C(=O)N(Cc2ccccc2)[C@H]1c1ccc(CO)cc1,0.864,-0.957,-1.47,-0.155,-0.672,-0.0819,-0.209,-0.45,-0.922,0.386
CCCNC(=O)[C@@]1(c2ccc([N+](=O)[O-])cc2)CC(=O)N(C(C)C)[C@@H]1c1ccc(CO)cc1,-0.603,0.0828,-0.649,-0.168,0.263,-0.18,-0.138,-0.326,-0.824,-0.276
COC(=O)C(CC#Cc1ccc2c(c1)[C@]1(C(=O)N2)[C@H](c2ccc(OCCO)cc2)N2[C@H](c3ccccc3)[C@H](c3ccccc3)OC(=O)[C@H]2[C@@H]1C(=O)N1CCCCCCC1)C(=O)OC,1.32,-0.851,1.62,2.73,1.29,1.25,2.81,2.33,4.91,2.62
COC(=O)[C@@]1(Cc2ccc(F)cc2)[C@H]2c3cc(C(=O)N(C)C)n(CCc4ccc(O)c(O)c4)c3C[C@H]2CN1C(=O)c1ccccc1,0.148,-1.78,-0.0362,0.584,0.813,0.183,-0.214,0.2,1.18,0.0055
COC(=O)[C@@]1(Cc2ccc(OC)cc2)[C@H]2c3cc(C(=O)N4CCCC4)n(Cc4ccc(C(F)(F)F)nc4)c3C[C@H]2CN1C(=O)c1ccccc1,0.381,-2.25,-0.412,0.0624,-0.954,0.037,-0.153,0.374,0.476,-0.075
CCOC(=O)C[C@H]1[C@H](OC(=O)Cc2ccc3c(c2)OCO3)[C@@H](NC(=O)c2ccc3ccccc3n2)c2cc(OCCCO)ccc2N1C(=O)Cc1ccc(OC)cc1,0.751,-1.39,0.394,0.436,0.137,-0.124,0.0723,-0.0184,0.6,0.597
COc1ccc([Si](C)(C)[C@H]2[C@H](CCO)O[C@@]3(C(=O)N(Cc4cccc(N5C(=O)c6ccccc6Oc6ccccc65)c4)c4ccccc43)[C@@H]2C)cc1,0.72,-4.89,-0.296,0.29,0.53,-0.091,-0.262,-0.0816,0.449,0.71
CC(C)=CCCC(C)=CC(O)C1C=CC2C(=O)NC(=O)C2N1Nc1ccccn1 (stereo not given),1.13,-0.156,1.45,-0.188,-1.15,0.176,-0.153,-0.0116,1,1.2
COCCOC(=O)N1C(=O)[C@@]2(c3cc(C#CC4(O)CCCCCC4)ccc31)[C@H](c1ccc(O)cc1)N1[C@H](c3ccccc3)[C@H](c3ccccc3)OC(=O)[C@H]1[C@@H]2C(=O)N1CCCCCCC1,-0.622,-1.05,0.298,-0.39,-0.631,0.0742,0.0907,2.25,1.88,0.88
CCN(CC)c1ccc(N2CC=CC34O[C@@H]5C=CCCOC(=O)C5[C@H]3C(=O)N(C(C)CO)[C@@H]4C2=O)cc1 (stereo not given in full),0.274,-1.19,-0.331,-0.521,-1.08,-0.0758,0.194,0.156,0.391,-0.973
CCOC(=O)C[C@H]1[C@H](OC(=O)Cc2ccc3c(c2)OCO3)[C@@H](NC(=O)Cc2ccc(OC)cc2)c2cc(OCCCO)ccc2N1C(=O)Cc1ccc(OC)cc1,0.221,-1.05,-0.261,0.824,0.0314,-0.147,-0.14,0.118,0.664,-0.105
COC(=O)C(CC#Cc1ccc2c(c1)[C@]1(C(=O)N2)[C@H](C(=O)NC[C@H](O)c2ccccc2)[C@H]2C(=O)O[C@H](c3ccccc3)[C@H](c3ccccc3)N2[C@@H]1c1ccccc1OCCO)C(=O)OC,1.45,-1.92,0.441,0.413,-0.0643,-0.1,-0.167,0.149,1.67,1.61
